The values below come from PubChem BioAssay (EPA / NIEHS).

Where “and” joins values, the source holds several entries; their conditions need not be identical. Identical values can stand only once. Some compounds were tested as several samples or in several runs, with calls that do not always agree. Calls of active or inactive are those of the source. How the source made its calls: active means hit-call score of the fitted dose curve at least 0.9, where 1 is the maximum; inactive means score below 0.9.

Read-out in this assay: ATP-citrate lyase (ACLY), ACLY (gene 47)
The assay can be described thus: LTEA_HepaRG_ACLY: Life Technologies and Expression Analysis (LTEA) Assay for ATP-citrate lyase (ACLY) using HepaRG (AID 2283466). To be noted: mRNA level, 48 h; actives raise or lower the signal. In a few lines: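 HepaRG, 48 h exposure, 8-pt half-log dilutions (top 100 uM), 0.5% DMSO. Readout: ACLY mRNA, TaqMan qRT-PCR, housekeeping-normalized (ACTB/GAPDH/POLR2A). Bidirectional curve fit vs DMSO.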
In the case of `CNC(=O)/C=C(\C)OP(=O)(OC)OC`, the compound was called inactive.

For the compound `N#Cc1c(Cl)c(Cl)c(Cl)c(C#N)c1Cl`, the call was inactive.

Turning to `CC1(C)C(C=C(Cl)Cl)C1C(=O)OC(C#N)c1ccc(F)c(Oc2ccccc2)c1` (stereo not given), the compound was classed as inactive.

With `O=C(NC(=O)c1c(F)cccc1F)Nc1ccc(OC(F)(F)C(F)OC(F)(F)F)c(Cl)c1` (stereo not given), the AC50 is 25 µM (active).

In the case of `O=C(Nc1ccccc1)Nc1cnns1`, the result was inactive.

Turning to `O=S(=O)(O)C(F)(F)C(F)(F)C(F)(F)C(F)(F)C(F)(F)C(F)(F)C(F)(F)C(F)(F)F`, the concentration at half-maximal activity (AC50) is 50 µM (active) and 9.92 µM (active); the compound was called inactive.

As to `CCc1ccc(C(=O)NN(C(=O)c2cc(C)cc(C)c2)C(C)(C)C)cc1`, the compound was called inactive.

As for `COP(=O)(OC)OC=C(Cl)Cl`, the compound was called inactive.

For `CC[C@H](C)[C@H]1O[C@]2(C=C[C@@H]1C)C[C@@H]1C[C@@H](C/C=C(\C)[C@@H](O[C@H]3C[C@H](OC)[C@@H](O[C@H]4C[C@H](OC)[C@@H](O)[C@H](C)O4)[C@H](C)O3)[C@@H](C)/C=C/C=C3\CO[C@@H]4[C@H](O)C(C)=C[C@@H](C(=O)O1)[C@]34O)O2` (tested in a mixture with another compound), the AC50 is 52.2 µM (active).

With `Clc1ccccc1-c1nnc(-c2ccccc2Cl)nn1`, the compound was called inactive.

Regarding `O=C1c2ccccc2C(=O)N1SC(Cl)(Cl)Cl`, the compound was called inactive.

On to `CCOC1Oc2ccc(OS(C)(=O)=O)cc2C1(C)C` (stereo not given), for which the AC50 was 82.6 µM (active).

For `O=C(O)CCCOc1ccc(Cl)cc1Cl`, the AC50 is 50.8 µM (active).

Regarding `CC(C)(C)C(O)/C(=C\c1ccc(Cl)cc1Cl)n1cncn1` (stereo not given), the AC50 was 88.9 µM (active).
